# Laboratory results from PubChem BioAssay AID652283 (National Center for Advancing Translational Sciences (NCATS), 2013).
# Records with an inconclusive call do not appear. Calls of active or inactive are those of the source. The call rests on the fitted dose curve; in most records, active means well fitted inhibition curve with a large enough effect; inconclusive means small, poorly fitted or top-dose-only effect; inactive means no such curve, though single readings can be large or run the other way.
# Experiment: qHTS Assay for Lipid Storage Modulators: COS7 Assay against Probe and Analogs
# Settings: COS7 lipid droplet area, BODIPY imaging, 18 h; cells loaded with 400 µM oleic acid
# Outline: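 COS7 cells treated 17-18 h with compound in 5% FBS medium, 0.2% DMSO and 400 microM oleic acid. Fixed cells stained with BODIPY 493/503 and Hoechst; lipid droplets counted from microscope images by visual review and image segmentation.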
SMILES,max response,Potency
Cc1cccc(-c2ccc3ncnc(NCc4cccc(F)c4)c3c2)c1,-9.55% (inactive),
CC(NCc1ccc2c(c1)nc(NC(=O)c1ccc(-c3cn[nH]c3)s1)n2CC(C)(C)O)C(C)(C)C (stereo unspecified),,4.69 µM (active)
CC1=C(C(=O)NC2CCCc3c2cnn3-c2ccc(F)cc2F)OCCO1 (stereo unspecified),,13.2 µM (active)
O=C(NC1CCCc2c1cnn2-c1ccc(F)cc1F)c1cnon1 (stereo unspecified),13.2% (inactive),
CCOc1ccc(CCNC(=O)c2cc3sccc3n2C)cc1OCC,,8.33 µM (active)
CCOc1ccc(CCNC(=O)C2CCCCC2)cc1OCC,-8.52% (inactive),
CCOc1ccc(CCNC(=O)c2cc3ccccc3o2)cc1OCC,,29.6 µM (active)
CCOc1ccc(CCNC(=O)CN(C)C)cc1OCC,-3.2% (inactive),
CCOc1ccc(CCNC(=O)c2cc3sccc3n2Cc2ccccc2)cc1OCC,,0.935 µM (active)
CCn1c(C(=O)NCCc2ccc(OC)cc2)cc2sccc21,14.9% (inactive),
CC(C)(C)OC(=O)NCCOCCOCCOc1ccc(-n2ncc3c2CCCC3NC(=O)c2ccccn2)cc1 (stereo unspecified),,18.7 µM (active)
CCOc1ccc(CCNC(=O)c2ccc3ccccc3n2)cc1OCC,-25% (inactive),
CCOC(=O)C1CCN(C(=O)C(C)(C)NC(=O)Nc2ccccc2Cl)CC1,,13.2 µM (active)
CCOc1ccc(CCNC(=O)c2cc3ccccc3n2C)cc1OCC,,16.6 µM (active)
CCOc1ccc(CCNC(=O)c2ccc(N3N=C(C)CC3=O)cc2)cc1OCC,0.211% (inactive),
CCOc1ccc(CCNC(=O)c2cc3sccc3n2C(C)C)cc1OCC,,1.18 µM (active)
